The full list was thinned out, with hits kept by preference.
CBX7 AlphaScr: blocks human CBX7 binding to H3K27me3 peptide; AID 1224903; AlphaScreen His6-CBX7 / biotin-H3K27me3 peptide binding; stronger effect = lower value; 66,000 compounds, 1.1% hits; O95931; normalised signal (fraction of DMSO) (test concentration not listed); in the data active = normalised signal below about 0.5
Target sequence (O95931 whole entry, looked up): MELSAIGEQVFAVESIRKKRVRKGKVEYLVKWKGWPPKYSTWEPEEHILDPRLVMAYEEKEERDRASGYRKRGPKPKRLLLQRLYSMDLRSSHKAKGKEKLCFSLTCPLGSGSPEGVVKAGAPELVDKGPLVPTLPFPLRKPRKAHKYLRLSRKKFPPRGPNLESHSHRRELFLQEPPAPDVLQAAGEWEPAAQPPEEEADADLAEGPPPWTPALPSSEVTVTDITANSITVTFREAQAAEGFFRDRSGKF
Active calls of the source: *.

SMILES	CBX7 AlphaScr
O=C(CCc1ccccc1)NC(c1cccs1)c1cc(Cl)c2cccnc2c1O (stereo unspecified)	0.45*
CN(CCCNC(=O)Cn1nc(Cc2ccncc2)c2ccccc2c1=O)Cc1ccccc1	1
CCOc1ccccc1NC(=O)CSc1nccn1-c1ccc(F)cc1	0.77
O=C(Nc1ccc(N2CCCC2=O)cc1)c1ncn[nH]1	0.0091*
COc1ccc(CN(C(=O)c2cccc(C)c2)C2CCS(=O)(=O)C2)cc1 (stereo unspecified)	0.96
COc1ccc(-c2nc(C(=O)NCCc3ccccc3)c(C)o2)cc1OC	1
Cc1ccc(S(=O)(=O)Nc2nnc(C(F)(F)F)s2)cc1	0.98
CC(=O)Nc1nc(C)c(-c2csc(Nc3ccc(O)cc3)n2)s1	0.89
O=C(NCc1ccc2c(c1)OCO2)C1CCN(C(=O)c2cnn(-c3ccccc3)c2-n2cccc2)CC1	0.99
COc1cc(OC)cc(C(=O)Nc2ccc3oc(-c4ccccc4Br)nc3c2)c1	1
CCOc1cc2c(cc1OCC)C1C(C(=O)Nc3cc(C)ccn3)c3ccccc3C(=O)N1CC2 (stereo unspecified)	0.19*
CCOC(=O)c1ccc(Nc2nnc(C(C)(C)C)c(=O)[nH]2)cc1	0.5*
COc1ccccc1-c1cc2nc(C)c(CCC(=O)NCc3ccccn3)c(C)n2n1	1.1
CC1CCN(S(=O)(=O)c2ccc(C(=O)Nc3nnc(-c4cccs4)o3)cc2)CC1	0.85
O=C(Nc1ccc2nc3n(c(=O)c2c1)CCCCC3)c1cncc(Br)c1	1
CCCCN(CC)S(=O)(=O)c1ccc(C(=O)Nc2nnc(COC)o2)cc1	0.062*
O=C(CCCN1C(=O)c2cccnc2C1=O)NC(c1ccccc1)c1ccccc1	1.1
c1ccc(-c2csc(N3CCN(Cc4ccc5c(c4)OCO5)CC3)n2)cc1	0.96
CCOC(=O)c1cc(-c2ccc(OC)cc2)n(CCC(=O)NCCc2ccc(OC)c(OC)c2)c1C	0.91
Cc1ccc(-c2n[nH]c3c2C(c2ccccc2F)N(c2ccccc2)C3=O)cc1 (stereo unspecified)	0.94
CC(=O)N1CCc2cc(S(=O)(=O)NC(CC(C)C)C(=O)Nc3cccc(C)c3)ccc21 (stereo unspecified)	1
O=C(Nc1nc2c(Cl)cccc2s1)c1ccc(S(=O)(=O)N2CCCC2)cc1	1
COc1ccc(-c2n[nH]c(C)c2-c2ccc(F)cc2)c(O)c1	0.74
Cc1ccc(OCCN2CCN(c3ccc(C)c(C)c3)CC2)cc1	0.4*
CCCN1CCCc2cc(CN(C(=O)Nc3ccc(Cl)c(Cl)c3)C(C)CC)ccc21 (stereo unspecified)	0.59
SMILES	CBX7 AlphaScr
Brc1ccc(Nc2nc(-c3ccc(Br)cc3)cs2)cc1	0.66
CCOC(=O)Cc1nnc(NC(=O)c2ccc(C)cc2)s1	1.1
Cc1cccc(-c2noc(-c3cc(-c4ccccc4)nc4ccccc34)n2)c1	1.3
Cc1oc(-c2ccccc2F)nc1CN1CCC(C(=O)N2CCCC2)CC1	0.89
COc1cccc(OC)c1C(=O)Nc1cccc(-c2nc3cc(C)ccc3o2)c1	0.9
COc1ccccc1NC(=O)C(=O)c1c(-c2ccccc2)cc2ccccn12	0.78
Cc1nc2sccn2c1-c1csc(Nc2ccc(Cl)cc2)n1	0.75
CCOC(=O)c1cnc2ccc(OCC)cc2c1Nc1ccc(CC)cc1	1.1
COc1ccccc1-c1c(C)nn2c(NCc3ccccn3)cc(C)nc12	0.39*
CCN(CC)S(=O)(=O)c1ccc(C(=O)Nc2nnc(-c3ccc(Cl)s3)o2)cc1	0.96
Cc1ccccc1NC(=O)c1ccc(F)c(S(=O)(=O)N2CCN(c3ccccc3)CC2)c1	0.99
COC(=O)c1c[nH]n2c(NC3CCC(C)CC3)c(-c3ccc(C)cc3)nc12 (stereo unspecified)	0.23*
CCS(=O)(=O)NC(C)C(c1cccs1)N1CCN(c2ccc(OC)cc2)CC1 (stereo unspecified)	0.83
Cc1nc2c(C(=O)NC3CC3)c[nH]n2c(=O)c1Cc1ccccc1F	1
Cc1cc2nc(SCc3cc4c(cc3Cl)OCO4)[nH]c2cc1C	0.9
CCOC(=O)c1cnc2cc(C(F)(F)F)ccc2c1N1CCN(C)CC1	0.94
CCc1ccc(C(=O)CC2(O)C(=O)N(Cc3ccccc3C)c3ccccc32)cc1 (stereo unspecified)	0.45*
N#CCCN(CCC#N)S(=O)(=O)c1ccc(C(=O)Nc2nnc(C3CC3)o2)cc1	0.0021*
CC(C)CN(CC(C)C)S(=O)(=O)c1ccc(C(=O)Nc2nnc(-c3cccs3)o2)cc1	0.96
Cc1ccc(S(=O)(=O)Nc2ccccc2CNc2c(C)cc(C)cc2C)cc1	0.97
Cc1ccc(-n2cc(-c3ccc(Cl)cc3)[nH]c2=O)cc1	0.97
Cc1ccccc1NC(=O)CCc1c(C)nc2cc(-c3ccc(Cl)cc3)nn2c1C	1.1
CC1CCN(S(=O)(=O)c2ccc(C(=O)Nc3nnc(C4CC4)o3)cc2)CC1	0.74
Cc1ccc(OCCOCCOc2ccc(-c3nc4sc5c(c4c(=O)[nH]3)CCCC5)cc2)cc1C	0.96
CN(C(=O)c1cc2c(s1)-c1ccccc1OC2)c1cccc(C(F)(F)F)c1	1.2
SMILES	CBX7 AlphaScr
C#CC(C)(C)NC1(c2nnnn2-c2c(C)cccc2C)CCCC1	0.83
CC(NC(=O)C1CCN(S(=O)(=O)c2cccc3cccnc23)CC1)c1ccccc1 (stereo unspecified)	1
COc1ccc(Nc2c(-c3ccc(C)cc3)nc3sccn23)cc1OC	0.77
COc1ccc(Nc2cc(C(=O)NCCN(Cc3ccccc3)C(C)C)c3ccccc3n2)cc1OC	0.54
COc1cccc(-c2nc(CS(=O)(=O)CC(=O)N3C(C)CCCC3C)c(C)o2)c1 (stereo unspecified)	0.96
Cc1ccc(C)c(-c2csc(Nc3ccc4c(c3)OCO4)n2)c1	0.35*
O=C1CN(C(=O)COc2ccccc2)C(c2ccccc2)c2cc(Br)ccc2N1 (stereo unspecified)	0.48*
O=C(NCc1ccccn1)c1cc(Sc2ccccc2C(F)(F)F)nc2ccccc12	1
COC(=O)c1ccccc1NC(=O)CCc1nc(-c2ccc(OC)cc2)no1	1.2
Cc1cccc2nc(-c3ccc(Cl)cc3)c(Nc3ccc4c(c3)OCO4)n12	0.68
COCc1nnc(NC(=O)c2ccc(S(=O)(=O)N(CCC#N)CCC#N)cc2)o1	0.063*
O=C1c2cccnc2C(Nc2ccc(F)cc2)N1Cc1ccc(F)cc1 (stereo unspecified)	0.84
CN1CC(=O)Nc2cc(C(=O)NCCCN3CCN(Cc4ccccc4)CC3)ccc21	1
COC(=O)c1ccc(Nc2nc(N3CCN(C)CC3)c3ccccc3n2)cc1	1
N#Cc1c(NC(=O)c2cccc(Oc3ccccc3)c2)sc2c1CCC2	1.2
c1ccc(-c2nc(-c3c[nH]c4ccccc34)[nH]c2-c2ccccc2)cc1	0.8
Cc1ccc(N(CC(=O)Nc2cc(Cl)ccc2C)S(=O)(=O)c2c(C)noc2C)cc1	0.92
CCOc1ccc(C2C(N3C(=O)c4ccccc4C3=O)C(=O)N2c2ccc(Br)c(C)c2)cc1 (stereo unspecified)	0.93
O=C(CSc1oc(-c2ccccc2)nc1S(=O)(=O)c1ccc(F)cc1)c1ccc(Cl)cc1	0.89
Cc1ccn2c(Nc3ccccc3)c(-c3cccnc3)nc2c1	0.94
CCC(=O)N1c2ccc(S(=O)(=O)NCC3COc4ccccc4O3)cc2CC1C (stereo unspecified)	0.81
Cc1ccc(OCC(=O)Nc2cccc(-c3nc4cc(C)ccc4o3)c2)c(C)c1	1.2
CCOC(=O)c1cnc2c(C)cccc2c1Nc1ccc(N(CC)CC)cc1	0.12*

Screening data: PubChem, Bradner/Qi Labs at DFCI
